In PubChem BioAssay AID651602 (The Scripps Research Institute Molecular Screening Center, 2012):
In all, about 360,000 compounds went through this assay and about 950 (0.26%) were called active. Rule as the data show it: active = inhibition above about 11%; inactive = the rest. For the sample, actives were picked, then their nearest neighbours and some compounds at random.

Experiment: growth loss of phage-infected E. coli, primary screen, RecBCD inhibitor project, absorbance, with phage, HTS (AID 651602)
Conditions: at 11.9 µM, active compounds read high

inhibition, active:
CN1CCN(c2cc3c(cc2F)c(=O)c(C(=O)O)cn3CCF)CC1 99.2%
NC(=S)NN=Cc1ccc(OC(=O)COc2cc(Cl)c(Cl)cc2Cl)cn1 11.6%
Oc1c(CN2CCN(c3ccc(F)cc3)CC2)cc(Cl)c2cccnc12 13%
CC1=C(C/C=C(\C)CCCC(C)CCCC(C)CCCC(C)C)C(=O)c2ccccc2C1=O (configuration not stated) 99.2%
CC[C@H]1OC(=O)[C@H](C)[C@@H](O[C@H]2C[C@@](C)(OC)[C@@H](O)[C@H](C)O2)[C@H](C)[C@@H](O[C@@H]2O[C@H](C)C[C@H](N(C)C)[C@H]2O)[C@](C)(O)C[C@@H](C)[C@@H]2N[C@@H](COCCOC)O[C@H]([C@H]2C)[C@]1(C)O 39.4%
O=C(/C=C/c1ccc([N+](=O)[O-])o1)NNC(=O)c1ccc(F)cc1 29.6%
O=C1c2ccccc2C2=Nc3ccccc3SC(c3ccccc3F)C12 (configuration not stated) 19.6%
CN(C)[C@@H]1C(=O)C(C(N)=O)=C(O)[C@@]2(O)C(=O)C3=C(O)c4c(O)ccc(Cl)c4[C@@H](O)[C@H]3C[C@@H]12 102%
C=CCn1c(=O)c(C(=O)NCc2ccc3c(c2)OCO3)c(O)c2ccccc21 12.1%
CCN1CCN(c2nc(Nc3cc(OC)ccc3OC)nc(Nc3cc(OC)ccc3OC)n2)CC1 99.1%
O=C(NNC(=O)c1ccccc1O)c1ccccc1O 30%

inhibition, inactive:
Brc1ccc(COCCc2cn(Cc3ccccc3)c3ccccc23)cc1 2.34%
CCc1c(-c2ccccc2OC)ncn1CCc1ccccc1OC 0.54%
COc1ccc(OC)c(NC(=O)CCN2CCC(C)CC2)c1 -0.47%
COc1ccccc1Cc1c(-c2ccc(F)cc2)nc2ccc(C)cn12 2.63%
CC(C)[C@@H](C)/C=C/[C@@H](C)[C@H]1CC[C@@H]2[C@]1(C)CCC1[C@]23C=C[C@]2(C[C@@H](O)CC[C@]12C)N(c1ccc([N+](=O)[O-])cn1)O3 (some centres not stated) -0.39%
Nc1ncnc2c1ncn2C1OC(CO)CC1O (configuration not stated) 3.4%
O=C(COc1ccc(F)cc1Br)NCC1COc2ccccc2O1 (configuration not stated) 1.96%
O=S1(=O)c2c(cccc2N2CCCC2)O[C@H](COCc2ccccc2)CN1C1CC1 2.78%
Cc1[nH]c2ccccc2c1CC(=O)Nc1ccc(Nc2cccnc2)c(-c2cccc(Cl)c2)c1 3.75%
O=C(Cn1cc(C(=O)c2cccs2)c2ccccc21)NCc1cccs1 3.17%
CCOC(=O)C1=C(C(=O)OCC)C2N(Cc3ccc(C#N)cc3)c3ccccc3[C@@]23C[C@@H](C(=O)OC)N(S(=O)(=O)c2ccc(F)cc2)C3=N1 (some centres not stated) 2.71%
O=C(NCc1ccccc1)[C@@H]1CCCN1C(=O)[C@@H](NS(=O)(=O)c1ccc(F)cc1F)C1CCCCC1 3.12%
Cc1c(C=O)c2ccccc2n1CC(=O)O 0.31%
CC(C)[C@H]1COCCS(=O)(=O)N1Cc1ccccc1-c1cccc2c1sc1ccccc12 2.16%
Cc1ccc(NC(=O)N2c3ccccc3SC2c2ccco2)c(C)c1 (configuration not stated) 5.53%
O=C1Nc2ccccc2C1=NN=Cc1ccco1 -0.54%
CCCCNC(=O)c1cn(CC)c2cc(N3CCN(C(=O)c4ccco4)CC3)c(F)cc2c1=O 1.02%
O=C(NNS(=O)(=O)Cc1ccccc1)c1ccc([N+](=O)[O-])cc1 4.99%
Cc1[nH]nc2c1C(c1ccc(Br)cc1)NC2=O (configuration not stated) 2.87%
CCOc1ccc(C(CC(=O)O)n2cnnn2)cc1OC (configuration not stated) 3.64%
COC(=O)Cc1nnn2c1[C@H](C)[C@H](c1ccccc1Br)OCC2 -1.01%
CCCOc1ccc(Cl)cc1Nc1nc(NCCO)nc(N2CCCC2)n1 0.63%
O=C(CC(=O)N/N=C\c1cccc(Cl)c1Cl)NCc1ccccc1 3.05%
Cc1cccc(NC(=O)CCn2c(=O)oc3ccccc32)c1 0.64%
COC(=O)C(C)N=Cc1ccccc1 (configuration not stated) 0.77%
O=C(/C=C/c1ccc(F)cc1)NC(=S)NNC(=O)c1cccnc1 -5.76%
Cc1ccc(/C=N/NC(=O)C(NC(=O)c2ccccc2)c2n[nH]c(=O)c3ccccc23)cc1 (configuration not stated) 1.99%
COc1ccc2[nH]c(C)c(CCN(Cc3cccs3)C(=S)Nc3ccccc3OC)c2c1 1.75%
COC(=O)C1=C(C)N(Cc2cccc(C(F)(F)F)c2)C(=NCc2cccc(C(F)(F)F)c2)NC1c1ccccc1C(F)(F)F (configuration not stated) 9.37%
COCCCNC(=O)C[C@H]1C[C@@]2(C(=O)OC)C(=C[C@H](C(C)(C)C)O[C@@H]2C)N(Cc2ccc3c(c2)OCO3)C1=O 0.08%
C[C@@H](CN1C2=NC[C@@H](Cc3ccccc3)N2C[C@H]1Cc1ccc(O)cc1)NC(=O)CCC1CCCCC1 2.48%
CCOC(=O)C1CSCCS(=O)(=O)N1Cc1ccc(Cl)cc1 (configuration not stated) 0.55%
Nc1[nH]c(C(=O)c2ccc(Br)cc2)c(-c2ccc3c(c2)OCO3)c1C(=O)NCCc1c[nH]c2ccccc12 -1.27%
O=C(O)Cn1cnc2c(NCc3ccccc3)ncnc21 -1.71%
O=C(CO/N=C/c1ccccc1O)NNC(=O)c1ccccc1Cl 0.32%
CCCCOCC1CN(CCCC)S(=O)(=O)c2c(Oc3ccc(F)cc3)cccc2O1 (configuration not stated) 5.95%
COC(=O)c1ccc(CN2C(=O)[C@]3(OCCC=C[C@H]3C)c3c(Br)cccc32)cc1 1.58%
COCCNC(=S)N(CCc1c(C)[nH]c2ccc(C)cc12)Cc1cccnc1 2.3%
CCCCCCCCN1C(=O)[C@@H](CC(=O)NCc2ccc(C)o2)C[C@@]2(C(=O)OC)C1=C[C@H](C(C)(C)C)O[C@@H]2C 4.26%
Cc1cn([C@H]2C[C@H](O)[C@@H](/C=C/C(=O)NCCCc3ccccc3)O2)c(=O)[nH]c1=O 3.27%
COc1ccc(SSc2ccc(OC)cc2C(=O)O)c(C(=O)O)c1 3.45%
